This note sets out measurements from PubChem BioAssay (NCI).

Molecules are shown by their SMILES. The panel holds about 83,000 compounds, 20% with a hit somewhere; the sample as a whole holds those more often.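 The test compound was applied at a single concentration to cells in 96-well plates for 48 hours, and percent growth was recorded.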 Calls of active or inactive are those of the source. The calls were made as follows: active = growth percent below 10; inactive = the rest.

The test system of one assay is EKVX NSCLC. The assay can be described thus: NCI-60 one-dose screen, 48 h (100 = growth as untreated, 0 = no growth, -100 = all killed). As to conditions: 10 µM unless noted.
`CCC(C)(C)C(=O)O[C@H]1C[C@@H](C)C=C2C=C[C@H](C)[C@H](CC[C@@H]3C[C@@H](O)CC(=O)O3)[C@H]21`: the growth was 51.7% (inactive).

In the case of `O=C1C(=O)c2ccc(Br)cc2-c2cc(Br)ccc21`, the growth is 99.8% (inactive). Take `CCOC(=O)c1c(C)c(C(=O)OCC)n(C)c1C`: the growth is 75% (inactive).

`COc1ncc(-c2ccc3nccc(C#CCN4CCN(S(C)(=O)=O)CC4)c3c2)cc1NS(=O)(=O)c1ccc(F)cc1F`: the growth is 9.26% (active). The same measure, in the same setting: for `COc1ccc2c3c(c(OCCCN(C)C)nc2c1)-c1ccc(Cl)cc1C3=O` the value was 21.3% (inactive). Same read-out and setting: the same measure for `CC1=CC(=O)C(C(C)=Nc2ccccc2Cl)C(=O)O1` (stereo not drawn): 103% (inactive). The same measure, in the same setting: for `C=C(C[C@](O)(C(=O)/C=C/c1ccc(Cl)cc1)C(=O)OC)c1ccccc1` the value was 82.8% (inactive). For `Nc1ccc(C2=Nc3cccc4cccc(c34)S2)cc1`, the growth was 67.3% (inactive). For the compound `COc1cc(C2CC(c3ccc(C)cc3)=NN2C(C)=O)ccc1Oc1ccnc2cc(Cl)ccc12` (stereo not drawn), the growth was 63.3% (inactive). On the same count and under the same terms, the same measure for `CSc1ncc2ncn(C3OC(CO)C(O)C3O)c2n1` (stereo not drawn): 107% (inactive); for `COc1ccc2nc3cc(Cl)ccc3c(Nc3cc(C(C)C)c(O)cc3C)c2c1`: 25% (inactive); for `O=C(Nc1ccc(Cl)cc1Cl)Nc1ccc(-c2cccnc2)cc1N1CCC(CO)CC1`: 50.6% (inactive).

On to `COc1ccc2c(c1)C(=O)c1c-2c(OCCCN(C)C)nc2cc(Br)ccc12`, for which the growth was 61.8% (inactive). Still for that read-out and setting: for `CC(O)c1nc2c(c(=O)n(C)c(=O)n2C)n1C` (stereo not drawn) the value was 111% (inactive); for `COc1cc(Oc2cc(-c3cccnc3)ccc2NC(=O)Nc2ccc(F)cc2F)cc(OC)c1OC`, 90.4% (inactive). The same measure, in the same setting: the same measure for `O=C(/C=C/c1ccccc1Cl)c1ccc(O)cc1`: 84.8% (inactive); for `CN1CCN(Cc2ccc(NC(=O)c3[nH]ncc3Nc3ccnc4ccnn34)cc2)CC1`: 100% (inactive); for `Cc1cc(C(C)(C)c2cc(C)c(O)c(CN(C)C)c2)cc(CN(C)C)c1O`: 92.3% (inactive).

Take `N#Cc1c(N)[nH]c(S)c1C#N`: the growth was 101% (inactive).

For another assay, the system named is SN12C renal. Described as above. To be noted: 10 µM unless noted.
On to `c1cnc2ccc3ncccc3c2c1`, for which the growth is 101% (inactive). On the same count and under the same terms, for `CCCCCCCCCCSc1ncnc2nc[nH]c12` the value was 59.8% (inactive). On the same count and under the same terms, for `Clc1ccc2c(Nc3ccc4oc(NCCN5CCCC5)nc4c3)ccnc2c1` the value was 83.7% (inactive); for `CCCCCCCCCCCCNc1ncnc2[nH]ncc12`, 80.3% (inactive); for `CCCCCCCC/C=C/CCCCCCCC1=NC(C)(C)CN1CCO`, 60.9% (inactive). The same measure, in the same setting: the same measure for `O=C(CN1CCCCC1)Sc1nnc2sc3ccccc3n12`: 103% (inactive); for `c1cncc(CNc2ccccc2-c2nnc(Nc3ccc4c(c3)OCO4)o2)c1`: 28.8% (inactive). Turning to `CC(=O)NC1(C(=O)O)CCCC1`, the growth is 114% (inactive). On the same count and under the same terms, for `c1ccc(N2CCN(c3nncc4ccccc34)CC2)nc1` the value was 102% (inactive); for `O=c1[nH]c(Cl)nc2c1cnn2-c1ccccc1`, 97.4% (inactive). Still for that read-out and setting: the same measure for `ClC1=C(Cl)C(Cl)=C(Cl)C1=C/C=C/c1ccccc1`: -46% (active); for `CN(CC(=O)N(Cc1ccc(C2CCCCC2)cc1)c1ccc(C(=O)O)cc1)S(=O)(=O)c1c(F)c(F)c(F)c(F)c1F`: 19% (inactive). On the same count and under the same terms, the same measure for `COc1ccc(C2CC(c3cccc(Nc4ccnc5cc(Cl)ccc45)c3)=NN2C=O)cc1` (stereo not drawn): 37.9% (inactive); for `CCCCCCCCCCCCCCCCCC1=NC(C)(C)CN1CCO`: -29.6% (active). Regarding `COc1ccc(CCN2CCCN3C2=Nc2ccccc2S3(=O)=O)cc1`, the growth is 53.7% (inactive). Same read-out and setting: for `CCOC(=O)c1cc(-c2cccnc2)nc2c(Cl)cc(Cl)cc12` the value was 86.6% (inactive). In the case of `O=C1C(=O)c2ccc(Br)cc2-c2cc(Br)ccc21`, the growth was 34.1% (inactive). Still for that read-out and setting: the same measure for `CCOC(=O)c1c(C)c(C(=O)OCC)n(C)c1C`: 104% (inactive); for `COc1ncc(-c2ccc3nccc(C#CCN4CCN(S(C)(=O)=O)CC4)c3c2)cc1NS(=O)(=O)c1ccc(F)cc1F`: 2.52% (active); for `COc1ccc2c3c(c(OCCCN(C)C)nc2c1)-c1ccc(Cl)cc1C3=O`: 32.6% (inactive).

Take `CC1=CC(=O)C(C(C)=Nc2ccccc2Cl)C(=O)O1` (stereo not drawn): the growth is 105% (inactive).

`C=C(C[C@](O)(C(=O)/C=C/c1ccc(Cl)cc1)C(=O)OC)c1ccccc1`: the growth was 74.8% (inactive). Still for that read-out and setting: for `Nc1ccc(C2=Nc3cccc4cccc(c34)S2)cc1` the value was 94.2% (inactive); for `COc1cc(C2CC(c3ccc(C)cc3)=NN2C(C)=O)ccc1Oc1ccnc2cc(Cl)ccc12` (stereo not drawn), 77.5% (inactive). On the same count and under the same terms, for `CSc1ncc2ncn(C3OC(CO)C(O)C3O)c2n1` (stereo not drawn) the value was 120% (inactive); for `COc1ccc2nc3cc(Cl)ccc3c(Nc3cc(C(C)C)c(O)cc3C)c2c1`, 54.9% (inactive). Take `O=C(Nc1ccc(Cl)cc1Cl)Nc1ccc(-c2cccnc2)cc1N1CCC(CO)CC1`: the growth was 30.7% (inactive).

As to `COc1ccc2c(c1)C(=O)c1c-2c(OCCCN(C)C)nc2cc(Br)ccc12`, the growth was 62.2% (inactive). On the same count and under the same terms, for `CC(O)c1nc2c(c(=O)n(C)c(=O)n2C)n1C` (stereo not drawn) the value was 104% (inactive); for `COc1cc(Oc2cc(-c3cccnc3)ccc2NC(=O)Nc2ccc(F)cc2F)cc(OC)c1OC`, 102% (inactive); for `O=C(/C=C/c1ccccc1Cl)c1ccc(O)cc1`, 67.3% (inactive). On the same count and under the same terms, for `CN1CCN(Cc2ccc(NC(=O)c3[nH]ncc3Nc3ccnc4ccnn34)cc2)CC1` the value was 35.1% (inactive); for `Cc1cc(C(C)(C)c2cc(C)c(O)c(CN(C)C)c2)cc(CN(C)C)c1O`, 96.3% (inactive); for `N#Cc1c(N)[nH]c(S)c1C#N`, 108% (inactive).
